The sample as a whole holds a higher share of hits than the screen did.
AmpC inh detg: qHTS Inhibitors of AmpC Beta-Lactamase (assay with detergent); AID 485294, 2010; Potency, µM (titrated, usually from 114 µM), without a hit: at the highest dose activity change, negative = inhibition, most hits filed as inhibitors; AmpC hydrolysis of nitrocefin, absorbance 480 nm, 0.01% Triton; hit rate 0.041% among 370,000;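 note: potency is the fitted concentration of half-maximal effect; 0% = no-compound wells and -100% = no-enzyme wells; nearly all actives have a fitted effect of over 25% in size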
Target sequence (P00811 whole entry, looked up): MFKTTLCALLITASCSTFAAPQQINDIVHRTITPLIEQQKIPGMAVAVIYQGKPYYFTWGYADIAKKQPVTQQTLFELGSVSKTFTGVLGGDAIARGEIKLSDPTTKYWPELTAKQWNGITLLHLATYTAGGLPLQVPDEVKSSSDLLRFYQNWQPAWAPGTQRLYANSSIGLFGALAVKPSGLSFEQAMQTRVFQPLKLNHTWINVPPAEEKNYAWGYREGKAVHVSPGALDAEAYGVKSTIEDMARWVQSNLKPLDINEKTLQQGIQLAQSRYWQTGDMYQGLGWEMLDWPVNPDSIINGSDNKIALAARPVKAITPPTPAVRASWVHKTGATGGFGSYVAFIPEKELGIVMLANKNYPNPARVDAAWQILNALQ
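AmpC (5.3 nM in the dispensed reagent) in 20 mM phosphate pH 7.0 with 0.01% (detergent screen) or 0.0001% Triton X-100 was preincubated with compounds for 15 min at room temperature. Nitrocefin was then added from an 800 uM solution, and hydrolysis was followed at 480 nm.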
Shiga inhibitor: A qHTS for Small Molecule Inhibitors of Shiga Toxin. Vero cells, Shiga toxin protein synthesis inhibition reporter. inhibition, % at 38.7 µM. hit rate 9.2% among 290,000. AID 2315, 2010; in the data active = inhibition mostly above about 28%, no sharp cut-off; inactive = mostly below about 43%; note: 0% is about no effect
Cycloheximide cs: Cycloheximide Counterscreen for Small Molecule Inhibitors of Shiga Toxin; max response, %; AID 2314, 2010; cell reporter, cycloheximide protein synthesis inhibition counterscreen; hit rate 12% among 300,000; in the data active = max response mostly above about 13%, no sharp cut-off; inactive = mostly below about 14%; note: read at 38.3 µM for the half of the compounds with a filed dose; 0% is about no effect
AmpC no deterg: qHTS Inhibitors of AmpC Beta-Lactamase (assay without detergent); P00811; AmpC nitrocefin hydrolysis, absorbance 480 nm, 0.0001% Triton; Potency, µM (top dose mostly 57.1 µM), inactives show at the top dose activity change, negative = inhibition, most hits filed as inhibitors; hit rate 0.52% among 330,000; AID 485341, 2010;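 note: potency is the fitted concentration of half-maximal effect; plate controls were no compound for no effect and no enzyme for full effect; nearly all actives have a fitted effect of over 20% in size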
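20 mM phosphate pH 7.0 + 0.01% (detergent screen) or 0.0001% Triton X-100; 5.3 nM AmpC reagent; cpd preinc 15 min RT; nitrocefin (800 uM stock) to start; A480 q20 s × 4 min; Activity was normalised to no-enzyme and no-compound control wells.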
SARS PLpro yeast: qHTS of Yeast-based Assay for SARS-CoV PLP | S. cerevisiae expressing SARS-CoV PLpro, growth rescue | AID 485353, 2010 | hit rate 0.19% among 330,000 | Potency, µM (top dose mostly 32.9 µM), inactives show top-dose activity, positive = growth rescue, hits mostly activators; calls by dose curve; note: potency is the fitted concentration of half-maximal effect; 0% is about no effect; nearly all actives have a fitted effect of over 55% in size
AMA1 RON2 block: qHTS for Inhibitors of AMA1-RON; Towards Development of Antimalarial Drug Lead: Primary Screen. Plasmodium falciparum AMA1 (3D7) - RON2 peptide interaction. AlphaScreen AMA1-biotinylated RON2 peptide binding. Potency, µM (series often up to 58.2 µM), for the others: at the top dose activity change, negative = inhibition, usual class: inhibitors. hit rate 0.2% among 360,000. AID 720542, 2013;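 note: potency is the fitted concentration of half-maximal effect; 0% = vehicle wells and -100% = peptide control; nearly all actives have a fitted effect of over 45% in size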
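AMA1 (3D7) with his tag at 25 nM final met compounds first, then biotinylated RON2 peptide at 25 nM; detection used donor plus acceptor beads, 10 µg/mL apiece, read by AlphaScreen after 30 min at room temperature.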
* = called active by the depositor; ? = inconclusive; . = no result given; [ ] = another dose, or the depositor's remark. Unless noted, calls come from the whole dose curve; as a rule, active = well fitted curve in the direction sought with a large enough effect; inconclusive = small, poorly fitted or top-dose-only effect, or another doubt; inactive = no such curve, though single readings can be large; an effect the other way counts as inactive or inconclusive.

SMILES	AmpC inh detg	Shiga inhibitor	Cycloheximide cs	AmpC no deterg	SARS PLpro yeast	AMA1 RON2 block
O=C(O)c1ccc(-c2ccc(-c3ccccc3)cc2)s1	-1%	37	23*	-20%	-1%	.
CCc1cc(C(=O)COc2ccccc2F)c(O)cc1O	4%	16	28*	-22%	-24%	0%
Nc1c(-c2ccccc2)cnn1-c1ccc(C(=O)O)cc1	4%	88*	48*	-17%	3%	12%
Nc1ccc2ncccc2c1N	?	42*	28*	1%	-11%	21%
O=C(NCc1ccccc1)Nc1cc(Cl)ccc1Cl	6%	-3	-2	-22%	0%	1%
Cc1ccc2nc(N3C(=O)C(O)=C(C(=O)c4ccco4)C3c3cccs3)sc2c1 (stereo not given)	-15%	68*	34*	-21%	-17%	17%
Cc1ccc(C(=O)CSc2n[nH]c(-c3ccco3)n2)cc1C	?	14	-2	-29%	-8%	-14%
N#Cc1c(Sc2ncc(C(F)(F)F)cc2Cl)nsc1C/C=N\OCc1c(F)cccc1Cl	5%	33	7	-56%	3%	?
COc1ccc(NC(=O)Cc2csc(NC(=O)Nc3ccccc3OC)n2)cc1	.	.	.	.	.	0%
Cc1ccc(-c2cc(C(=O)O)c3ccccc3n2)c(C)c1	-3%	5	18*	-19%	1%	-3%
O=C(c1ccc(-c2nnc(-c3ccccc3)o2)cc1)N1CCCCCC1	2%	83*	15	-15%	-2%	-2%
Cc1cc(/C=N/NC(=O)c2nn(C)cc2Cl)c(C)n1-c1cccc(Br)c1	-14%	20	18*	-7%	-3%	15%
CC(C)NC(=O)c1cc(-c2ccco2)on1	4%	106*	32*	-12%	-4%	1%
COc1ccc2oc(C(=O)OCC(=O)N3C(C)CCCC3C)c(C)c2c1 (stereo not given)	?	63*	37*	44%	-1%	-4%
Nc1c(-c2ccc(Cl)cc2)cnc2c(-c3ccccc3)cnn12	1%	89*	36*	-18%	-3%	52%
COc1cccc(-c2cc(C(=O)NCc3cccs3)no2)c1	-3%	104*	61*	-7%	1%	-7%
Cc1cccc(/C=C/C(=O)c2ccc(NC3=NCCCS3)cc2)c1	-1%	24	26*	-28%	-9%	-22%
Cc1ccc(S(=O)(=O)NNC(=S)Nc2ccc(Cl)cc2)cc1	-1%	4	0	-49%	-1%	59%
O=C(c1ccc2oc(CCCc3ccccc3)nc2c1)N1CCCC1	2%	129*	63*	75%	2%	-7%
O=C(Cc1cccs1)NNC(=S)NCc1ccc(Cl)cc1	-5%	-7	2	-43%	13%	-8%
Cn1c(=O)[nH]c(=O)c2c1nc(N1CCN(Cc3ccccc3)CC1)n2CCCc1ccccc1	7%	1	1	-2%	0%	0%
O=C(N/N=C\c1ccccc1)c1sccc1-n1cccc1	-12%	49*	26*	-41%	-4%	-4%
O=C(O)CCCNC(=O)c1ccccn1	?	-5	-2	-15%	-3%	-5%
CCN(CC)CC(=O)Nc1nc(-c2ccc(Cl)cc2)cs1	-6%	12	7	1%	-4%	0%
O=C1/C(=C\c2ccc(O)c(O)c2)Oc2cc(O)ccc21	.	19	7	.	.	.
COc1cccc2cc(C(=O)Oc3ccccc3)c(=O)oc12	-8%	-14	-2	-22%	-7%	4%
COC(=O)c1sc(NC(=O)c2ccco2)nc1C	?	52	12	1%	-1%	-20%
Cc1ccc(NC2=NCCCCC2)cc1	-13%	-5	-3	-20%	2%	-14%

Assay outcomes: PubChem BioAssay, National Center for Advancing Translational Sciences (NCATS)
